Sampled rows, rich in hits. Any-hit rate of the full collection: about 28%.
Mac1 fbg enh = CD11b/CD18-fibrinogen binding enhancement | P05107+P11215 | 93,000 tested, 0.07% active | K562 CD11b/CD18 adhesion to fibrinogen, ATPlite luminescence | AID 1499 | activation, % at 10 µM;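 active means 10 µM primary screen giving 50% or more activity, confirmed by 40% or more on retest at that dose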
Target sequence (P05107 whole entry, looked up, other chains not shown): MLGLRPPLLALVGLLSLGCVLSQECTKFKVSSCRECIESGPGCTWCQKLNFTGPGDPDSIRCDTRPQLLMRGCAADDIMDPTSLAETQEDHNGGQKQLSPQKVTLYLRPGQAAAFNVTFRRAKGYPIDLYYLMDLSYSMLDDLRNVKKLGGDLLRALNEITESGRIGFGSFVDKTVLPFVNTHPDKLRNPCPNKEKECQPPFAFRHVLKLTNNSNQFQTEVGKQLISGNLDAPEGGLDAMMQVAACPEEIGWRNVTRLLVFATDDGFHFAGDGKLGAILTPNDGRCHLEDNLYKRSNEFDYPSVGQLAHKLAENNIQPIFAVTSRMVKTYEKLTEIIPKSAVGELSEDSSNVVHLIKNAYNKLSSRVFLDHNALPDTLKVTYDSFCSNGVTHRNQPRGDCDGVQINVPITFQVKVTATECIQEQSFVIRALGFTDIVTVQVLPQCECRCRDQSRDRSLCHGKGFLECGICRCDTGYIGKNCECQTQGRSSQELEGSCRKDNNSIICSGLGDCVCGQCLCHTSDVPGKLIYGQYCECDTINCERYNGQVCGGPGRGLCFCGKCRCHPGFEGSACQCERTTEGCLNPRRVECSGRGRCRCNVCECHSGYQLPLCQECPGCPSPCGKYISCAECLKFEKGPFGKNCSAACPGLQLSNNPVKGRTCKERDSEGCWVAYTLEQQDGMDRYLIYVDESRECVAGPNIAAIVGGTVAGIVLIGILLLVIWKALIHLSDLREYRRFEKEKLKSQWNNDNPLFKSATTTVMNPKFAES
CYP2C9 inh = human CYP2C9 inhibition. P11712. CYP2C9 Supersomes, luciferin-H conversion, luminescence. inhibition, % at 5 µM. 96,000 tested, 20% active;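 active means blocking of liver enzyme CYP2C9 beyond about 50% at 5 µM, limit read from the data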
CYP2C9 act = activators of human CYP2C9 | 96,000 tested, 1.4% active | activation factor at 5 µM | P11712 | recombinant CYP2C9, luciferin-H conversion, luminescence; hits give high values; factor 1 = untreated enzyme, 0 = blocked;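 active means activation factor of 2 or more for CYP2C9 at a 5 µM dose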;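 further: 0 = sulfaphenazole-blocked wells and 1 = vehicle-only wells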
CYP2C19 inhib = human CYP2C19 inhibition; CYP2C19 Supersomes, luciferin-H EGE luminescence, 30 min; inhibition, % at 5 µM; 96,000 tested, 21% active;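 active means CYP2C19 inhibition above a set limit at 5 µM in the primary screen, cut at about 50% in these data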;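 further: plate controls were negative control wells for no effect and 2.5 mM tranylcypromine positive control for full effect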
CYP2C19 act = activators of human cytochrome P450 2C19. recombinant CYP2C19, luciferin-H EGE luminescence; hits give high values; 0 = fully inhibited enzyme, 1 = untreated enzyme. activation factor at 5 µM. 96,000 tested, under 10 active. P33261;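 active means activation factor of at least 2 at 5 µM in the primary screen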;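 further: 0 = wells with 2.5 mM tranylcypromine and 1 = vehicle-only wells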
Mac1 fbg inh = blocks human CD11b/CD18 adhesion to fibrinogen. K562 CD11b/CD18 adhesion to fibrinogen, ATPlite luminescence; Mn2+ added to activate the integrin. inhibition, % at 10 µM. AID 1497. 93,000 tested, 0.54% active;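 active means primary inhibition of 50% or more at 10 µM, then 40% or more on retest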
The depositor's hits bear a star; . = no result given.

SMILES | Mac1 fbg enh | CYP2C9 inh | CYP2C9 act | CYP2C19 inhib | CYP2C19 act | Mac1 fbg inh
CSC1=C(C#N)C(CC(C)C)C2=C(CCCC2=O)N1 (stereo unspecified) | -2.0 | 21.9 | 0.8 | 34.6 | 0.7 | -2.6
CCC(Sc1nc2c(c(=O)n1CC)SC(C)C2)C(=O)OC (stereo unspecified) | 5.3 | 55.5* | 0.4 | 26.4 | 0.7 | 14.3
COc1cc(C)c(C)cc1S(=O)(=O)N1CCN(Cc2ccc3c(c2)OCO3)CC1 | 3.5 | -2.2 | 1 | 61.9* | 0.4 | 10.9
CCOC(=O)c1c(C)[nH]c(C(=O)COC(=O)c2ccc(F)c(S(=O)(=O)N3CCOCC3)c2)c1C | 4.7 | 20.5 | 0.8 | -7.4 | 1.1 | 22.4
O=C(CN1c2cccc3cccc(c23)S1(=O)=O)NCc1ccc2c(c1)OCO2 | -2.9 | -313.8 | 4.1* | 81.3* | 0.2 | 3.8
Cc1cc(C)n2nc(SCC(=O)Nc3c(C)n(C)n(-c4ccccc4)c3=O)nc2n1 | 1.1 | 3.4 | 1 | -0.2 | 1 | -12.1
O=C1CCc2cc(S(=O)(=O)N3CCC(C(=O)NC4CCCC4)CC3)ccc2N1 | -0.2 | 52.5* | 0.5 | 14.7 | 0.9 | -8.7
CCOC(=O)N1CCN(C(=O)Cn2ncn3nc(-c4cccs4)cc3c2=O)CC1 | . | -14.3 | 1.1 | -3.6 | 1 | .
CCn1nc(NC(=O)c2ccncc2)c2cc3ccc(C)cc3nc21 | -0.8 | 60.2* | 0.4 | 63.2* | 0.4 | -8.9
Cc1ccc2c(C)c(C(=O)N(Cc3cccs3)C3CCS(=O)(=O)C3)oc2c1 (stereo unspecified) | -0.8 | 37.0 | 0.6 | 11.7 | 0.9 | -0.3
CCC(C)C(NC(=O)c1ccccc1NC(=O)c1ccco1)C(=O)O (stereo unspecified) | -1.2 | 24.0 | 0.8 | 2.5 | 1 | 2.8
O=S(=O)(/N=C(/Nc1ccc(F)cc1F)c1ccc(Cl)cc1)c1ccccc1 | . | 0.5 | 1 | -6.0 | 1.1 | .
O=C(COC(=O)CCc1ccccc1)Nc1ncc(Cl)cc1Cl | -0.6 | 21.0 | 0.8 | 54.5* | 0.5 | 3.9
CC(C)Oc1ccc(CNC(=S)N/N=C/c2ccc([N+](=O)[O-])cc2)cc1 | -3.4 | 35.8 | 0.6 | -3.7 | 1 | 6.7
Cc1ccc(SCC(=O)Nc2cccc(NC(=O)c3ccco3)c2)cc1 | . | 72.5* | 0.3 | 32.3 | 0.7 | .
CCOc1ccccc1CNC(=O)Cn1c(=O)oc2ccccc21 | -1.6 | -22.7 | 1.2 | 36.7 | 0.6 | -4.2
CCOc1ccc(N(CC(=O)Nc2cccc(OC)c2)S(=O)(=O)c2c(C)noc2C)cc1 | 6.2 | 92.4* | 0.1 | 92.8* | 0.1 | -6.1
CCOC(=O)Cn1nnnc1C(CC)N(Cc1cc2ccc(C)cc2[nH]c1=O)C1CCCC1 (stereo unspecified) | -3.3 | 36.5 | 0.6 | 42.0 | 0.6 | -7.4
CCOC(=O)c1cnn(CCOC(=O)c2cccs2)c1NC(=O)c1cccs1 | 1.9 | 85.7* | 0.1 | 75.2* | 0.2 | 10.5
O=C(O)CSc1nnc(SCc2cccc3ccccc23)s1 | 2.3 | 45.5 | 0.5 | -4.1 | 1 | 1.3
Cc1ccc(-n2ncc3c(=O)n(CC(=O)NCc4ccco4)cnc32)cc1C | -2.8 | -4.2 | 1 | -4.0 | 1 | -28.3
O=C1CCCN1c1ccc(S(=O)(=O)NCCc2ccc(Cl)cc2)cc1 | 0.4 | 84.5* | 0.2 | 80.3* | 0.2 | -0.1
COc1ccc(NC(C)=O)cc1NC(=O)CSc1nnc(-c2ccc(F)cc2)n1N | -1.3 | 4.9 | 1 | 2.2 | 1 | -13.1
COC(=O)c1ccccc1NC(=O)Cn1cc2c(n1)CCC(C)C2 (stereo unspecified) | 2.8 | 60.6* | 0.4 | 12.7 | 0.9 | -2.7
CCC(=O)Oc1ccc(C(=O)Nc2cccc(C(=O)c3ccccc3)c2)cc1 | . | 72.9* | 0.3 | 71.2* | 0.3 | .
CCOC(=O)CSc1nnc(CNc2ccccc2Cl)n1-c1ccccc1 | 1.1 | 19.7 | 0.8 | 48.2 | 0.5 | -2.3
Cn1c(-c2ccc(F)cc2)cnc1NCc1cccc(F)c1 | 0.1 | 36.6 | 0.6 | 53.3* | 0.5 | 4.8
O=[N+]([O-])c1ccc(N/N=C/c2cn(-c3ccccc3)nc2-c2ccccc2)cc1 | . | 25.5 | 0.7 | 9.9 | 0.9 | .
CCOc1cc2c(C)cc(=O)oc2cc1Cl | . | -2.1 | 1 | 1.5 | 1 | .
Cc1ccnc(SCc2cc(=O)c(OC(=O)c3ccc(S(=O)(=O)N(C)C)cc3)co2)n1 | 13.3 | . | . | . | . | -8.3
